Test results as given in PubChem BioAssay (EPA / NIEHS).
Records with an inconclusive call do not appear. Calls of active or inactive are those of the source. Rule for the calls, unless noted: active = hit-call score of the fitted dose curve at least 0.9, where 1 is the maximum; inactive = score below 0.9.

Experiments:
[1] = ATG_PBREM_CIS: Attagene CIS-FACTORIAL HepG2 Assay for human Phenobarbital-responsive Enhancer Module (PBREM) (AID 2282955); conditions: HepG2 PBREM cis-reporter, Attagene multiplexed transcription; actives raise or lower the signal
Method in brief: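 Multiplexed cis-reporter readout in human hepatoma HepG2 cells; PBREM-regulated transcript quantified after 24 h exposure by fluorescent RT-PCR fragment analysis. Signal changes up or down fitted relative to DMSO.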

[2] = target: Paired box protein Pax-6 (Homo sapiens) (UniProt P26367); test: ATG_Pax6_CIS: Attagene CIS-FACTORIAL HepG2 Assay for human Paired Box 6 (PAX6) (AID 2282956); conditions: HepG2 CIS-FACTORIAL PAX6 reporter transcription, RNA readout; actives raise or lower the signal
Method in brief: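 After twenty-four hours of chemical exposure, transfected HepG2 cells are harvested for RNA. Cis-promoter reporter transcripts are amplified, fluorescently labelled and sized by capillary electrophoresis, with gain and loss of signal scored against DMSO.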

[3] = ATG_PXRE_CIS: Attagene CIS-FACTORIAL HepG2 Assay for human Pregnane X Receptor Element (PXRE) (AID 2282957); conditions: HepG2 Attagene CIS-FACTORIAL PXRE reporter, mRNA; actives raise or lower the signal
Method in brief: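 HepG2 cells transiently transfected with cis-element-driven multiplexed reporter units; after 24 h chemical exposure, reporter mRNA measured by RT-PCR, 6-FAM labelling, HpaI digestion and capillary electrophoresis. Bidirectional fitting relative to DMSO.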

[4] = ATG_Sox_CIS: Attagene CIS-FACTORIAL HepG2 Assay for human SRY-box transcription factor (SOX) (AID 2282960); conditions: HepG2 Attagene cis-factorial SOX reporter, mRNA; actives raise or lower the signal
Method in brief: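 Fluorescence-labelled cDNA fragments from reporter transcripts, sized by CE, give the signal. Cells: HepG2, transiently transfected with cis-regulated reporter units. Exposure 24 h; DMSO negative control; bidirectional curve fitting.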

[5] = target: Transcription factor Sp1 (Homo sapiens) (UniProt P08047); test: ATG_Sp1_CIS: Attagene CIS-FACTORIAL HepG2 Assay for human Specificity Protein 1 (Sp1) (AID 2282961); conditions: HepG2 Sp1 cis-reporter transcription, actives raise or lower the signal
Method in brief: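 Chemicals are dosed onto HepG2 cells transfected with multiple cis-promoter reporter constructs, and after 24 h reporter RNA is reverse-transcribed, PCR-amplified and resolved by capillary electrophoresis for fluorescence quantitation; activity is scored up or down against DMSO.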

[6] = ATG_SREBP_CIS: Attagene CIS-FACTORIAL HepG2 Assay for human Sterol Regulatory Element Binding (SREBP) (AID 2282962); conditions: HepG2 Attagene cis-factorial SREBP reporter, mRNA; actives raise or lower the signal
Method in brief: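 Twenty-four hours after chemical dosing of transfected HepG2 cultures, reporter RNA was converted to cDNA, amplified, end-labelled with 6-FAM and resolved by capillary electrophoresis. Responses were fitted relative to DMSO.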

[7] = target: Signal transducer and activator of transcription 3 (Homo sapiens) (UniProt P40763); test: ATG_STAT3_CIS: Attagene CIS-FACTORIAL HepG2 Assay for human Signal Transducer and Activator of Transcription 3 (STAT3) (AID 2282963); conditions: HepG2, Attagene cis-factorial STAT3 reporter transcription; actives raise or lower the signal
Method in brief: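 HepG2 cells transiently transfected with multiple cis-element-driven reporter units report endogenous transcription factor activity. After 24 h compound exposure, reporter mRNA is measured by RT-PCR, 6-FAM labelling, HpaI digestion and capillary electrophoresis. Fitted bidirectionally versus DMSO.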

[8] = ATG_TA_CIS: Attagene CIS-FACTORIAL HepG2 Assay for human TA Basal Promoter (AID 2282964); conditions: HepG2 Attagene CIS-factorial TA basal promoter reporter; actives raise or lower the signal
Method in brief: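 Transient MRTU transfection of HepG2 preceded 24 h compound exposure. Reporter mRNA levels were then read by RT-PCR with capillary electrophoresis, and this background-control endpoint was fitted bidirectionally to DMSO.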

[9] = ATG_TCF_b_cat_CIS: Attagene CIS-FACTORIAL HepG2 Assay for human T-Cell-Factor with beta-catenin (TCF/b-cat) (AID 2282965); conditions: HepG2 TCF/beta-catenin cis-reporter transcription, actives raise or lower the signal
Method in brief: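 Cells of the HepG2 line carry transiently transfected reporter units whose promoters respond to endogenous factors. Twenty-four hours post-dosing, reporter mRNA induction is measured by fluorescent RT-PCR and capillary electrophoresis, with DMSO as baseline.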

[10] = ATG_TAL_CIS: Attagene CIS-FACTORIAL HepG2 Assay for human TAL Basal Promoter (AID 2282966); conditions: HepG2 Attagene cis-factorial TAL promoter reporter; actives raise or lower the signal;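 note: background control endpoint measuring basal TAL promoter reporter mRNA not a specific factor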
Method in brief: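 HepG2 cells transiently transfected with multiplexed cis-promoter reporter units, dosed 24 h. Reporter mRNA quantified by RT-PCR, 6-FAM labelling, HpaI digestion and capillary electrophoresis; TAL basal promoter serves as background control, fitted bidirectionally versus DMSO.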

[11] = ATG_TGFb_CIS: Attagene CIS-FACTORIAL HepG2 Assay for human Transforming Growth Factor (TGF) (AID 2282967); conditions: HepG2 Attagene CIS TGFb reporter, mRNA transcription; actives raise or lower the signal
Method in brief: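 After a 24-hour incubation with compound, transfected HepG2 cells were lysed for RNA; reporter cDNA was amplified, fluorescently end-labeled and separated by CE. DMSO served as baseline for bidirectional fits.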

[12] = ATG_VDRE_CIS: Attagene CIS-FACTORIAL HepG2 Assay for human Vitamin D Receptor Element (VDRE) (AID 2282968); conditions: HepG2 VDRE cis-reporter transcription, actives raise or lower the signal
Method in brief: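 Transiently transfected HepG2 cells carrying cis-regulated reporter transcription units were exposed for 24 h. Reporter mRNA was measured by RT-PCR with fluorescent labelling and capillary electrophoresis, and fitted in both directions against DMSO.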

[13] = target: Nuclear receptor subfamily 1 group I member 3 (Homo sapiens) (UniProt Q14994); test: ATG_CAR_TRANS: Attagene TRANS-FACTORIAL HepG2 Assay for human Constitutive Androstane Receptor (CAR) (AID 2282969; active = hit-call score of the fitted dose curve at least 0.9, where 1 is the maximum;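 note: activators raise reporter mRNA above DMSO so AC50 marks induction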); conditions: HepG2 Attagene TRANS-FACTORIAL CAR reporter
Method in brief: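 HepG2 cells transiently transfected with GAL4-UAS reporter units; TRANS format reads activity of exogenous chimeric NR-Gal4 protein. After 24 h dosing, reporter mRNA quantified by RT-PCR, 6-FAM labelling and capillary electrophoresis; gain of signal fitted against DMSO.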

[14] = target: X-box-binding protein 1 (Homo sapiens) (UniProt P17861); test: ATG_Xbp1_CIS: Attagene CIS-FACTORIAL HepG2 Assay for human X-box Binding Protein 1 (XBP1) (AID 2282972); conditions: HepG2 XBP1 cis-element reporter, Attagene multiplex; actives raise or lower the signal
Method in brief: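 After a 24-hour chemical exposure of HepG2 cells carrying cis-regulated reporters, reporter mRNA levels are assessed. Quantification uses RT-PCR, 6-FAM labelling and capillary electrophoresis. Gain- or loss-of-signal is fitted against DMSO.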

[15] = ATG_GAL4_TRANS: Attagene TRANS-FACTORIAL HepG2 Assay for GAL4 (Internal Marker) (AID 2282976; active = hit-call score of the fitted dose curve at least 0.9, where 1 is the maximum); conditions: HepG2 Attagene TRANS GAL4 internal marker reporter
Method in brief: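 Background-control readout: GAL4-UAS reporter transcript in transiently transfected HepG2 cells after 24 h compound exposure. Measured by RT-PCR, 6-FAM primer extension, HpaI digest and capillary electrophoresis; gain-of-signal fit versus DMSO.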

[16] = ATG_RORE_CIS: Attagene CIS-FACTORIAL HepG2 Assay for human RAR-related Orphan Receptor Element (RORE) (AID 2282959); conditions: HepG2 Attagene cis-factorial RORE reporter, mRNA; actives raise or lower the signal
Method in brief: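 Transfect HepG2 with MRTUs; treat 24 h; extract RNA; RT with oligo(dT); PCR with reporter-specific primers; 6-FAM primer extension; HpaI digest 2 h at 37 C; capillary electrophoresis. Fit vs DMSO, bidirectional.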

[17] = target: Estrogen receptor (Homo sapiens) (UniProt P03372); test: ATG_ERa_TRANS: Attagene TRANS-FACTORIAL HepG2 Assay for human Estrogen Receptor alpha (ERa) (AID 2282970; active = hit-call score of the fitted dose curve at least 0.9, where 1 is the maximum); conditions: HepG2 Attagene TRANS ERa GAL4 reporter, mRNA
Method in brief: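 HepG2 cells transiently transfected with multiplexed GAL4-UAS reporter units read out chimeric NR-Gal4 activity. After 24 h compound exposure, reporter mRNA was quantified by RT-PCR, 6-FAM labeling, HpaI digestion and capillary electrophoresis, relative to DMSO.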

[18] = target: Steroid hormone receptor ERR1 (Homo sapiens) (UniProt P11474); test: ATG_ERRa_TRANS: Attagene TRANS-FACTORIAL HepG2 Assay for human Estrogen-Related Receptor alpha (ERRa) (AID 2282971; active = hit-call score of the fitted dose curve at least 0.9, where 1 is the maximum); conditions: HepG2 Attagene TRANS reporter, ERRa transactivation
Method in brief: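 HepG2 cells transiently transfected with GAL4-UAS reporter units and chimeric NR-Gal4 constructs; after 24 hour compound incubation, reporter mRNA quantified by RT-PCR, fluorescent labelling and capillary electrophoresis, gain of signal versus DMSO.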

[19] = ATG_M_19_TRANS: Attagene TRANS-FACTORIAL HepG2 Assay for M19 Transcription Factor (Internal Marker) (AID 2282974; active = hit-call score of the fitted dose curve at least 0.9, where 1 is the maximum); conditions: HepG2 Attagene TRANS-FACTORIAL M19 internal marker reporter
Method in brief: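 Multiplexed TRANS format: HepG2 liver cells bearing transient GAL4-UAS reporter units, chemical treatment 24 h, reporter transcripts quantified by RT-PCR plus capillary electrophoresis. DMSO defines baseline.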

Measured: AC50

Chain of X-box-binding protein 1 (Homo sapiens) (P17861 whole entry, looked up): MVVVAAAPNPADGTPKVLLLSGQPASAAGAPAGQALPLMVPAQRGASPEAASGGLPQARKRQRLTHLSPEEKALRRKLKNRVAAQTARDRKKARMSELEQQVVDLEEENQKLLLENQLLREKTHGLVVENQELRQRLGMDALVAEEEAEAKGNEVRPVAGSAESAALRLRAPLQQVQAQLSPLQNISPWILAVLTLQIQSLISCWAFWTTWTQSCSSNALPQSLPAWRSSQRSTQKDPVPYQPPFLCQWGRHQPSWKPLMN
Chain of Signal transducer and activator of transcription 3 (Homo sapiens) (P40763 whole entry, looked up): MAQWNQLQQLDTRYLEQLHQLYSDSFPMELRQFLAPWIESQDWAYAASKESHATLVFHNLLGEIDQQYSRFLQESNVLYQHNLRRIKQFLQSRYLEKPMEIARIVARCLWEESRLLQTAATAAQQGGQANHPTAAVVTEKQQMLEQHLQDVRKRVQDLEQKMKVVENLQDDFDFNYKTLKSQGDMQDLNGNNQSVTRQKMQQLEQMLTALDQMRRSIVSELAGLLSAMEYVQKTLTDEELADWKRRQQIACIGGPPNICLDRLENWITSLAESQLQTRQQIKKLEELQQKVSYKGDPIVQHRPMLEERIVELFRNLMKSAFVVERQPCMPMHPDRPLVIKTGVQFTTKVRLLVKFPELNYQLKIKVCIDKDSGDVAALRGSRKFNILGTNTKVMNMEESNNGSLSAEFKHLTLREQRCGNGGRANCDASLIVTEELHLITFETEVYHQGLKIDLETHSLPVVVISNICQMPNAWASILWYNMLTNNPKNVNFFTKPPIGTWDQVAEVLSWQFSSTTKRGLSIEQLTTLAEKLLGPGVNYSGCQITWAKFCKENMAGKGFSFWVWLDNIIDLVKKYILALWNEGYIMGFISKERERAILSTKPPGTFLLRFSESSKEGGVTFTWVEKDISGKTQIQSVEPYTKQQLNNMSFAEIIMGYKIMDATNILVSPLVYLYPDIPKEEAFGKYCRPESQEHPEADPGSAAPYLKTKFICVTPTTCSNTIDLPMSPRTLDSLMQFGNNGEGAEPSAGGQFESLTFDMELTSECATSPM
Chain of Nuclear receptor subfamily 1 group I member 3 (Homo sapiens) (Q14994 whole entry, looked up, the tested form may be a part): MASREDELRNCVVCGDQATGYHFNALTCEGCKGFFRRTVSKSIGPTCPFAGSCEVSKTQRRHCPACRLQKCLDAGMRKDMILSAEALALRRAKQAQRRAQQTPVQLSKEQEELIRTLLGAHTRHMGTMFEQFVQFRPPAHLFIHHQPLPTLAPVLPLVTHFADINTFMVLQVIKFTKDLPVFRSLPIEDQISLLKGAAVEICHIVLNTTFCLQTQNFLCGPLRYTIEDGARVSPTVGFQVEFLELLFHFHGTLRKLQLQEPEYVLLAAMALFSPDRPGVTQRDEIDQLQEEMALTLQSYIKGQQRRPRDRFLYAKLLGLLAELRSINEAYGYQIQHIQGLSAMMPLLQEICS
Chain of Paired box protein Pax-6 (Homo sapiens) (P26367 whole entry, looked up): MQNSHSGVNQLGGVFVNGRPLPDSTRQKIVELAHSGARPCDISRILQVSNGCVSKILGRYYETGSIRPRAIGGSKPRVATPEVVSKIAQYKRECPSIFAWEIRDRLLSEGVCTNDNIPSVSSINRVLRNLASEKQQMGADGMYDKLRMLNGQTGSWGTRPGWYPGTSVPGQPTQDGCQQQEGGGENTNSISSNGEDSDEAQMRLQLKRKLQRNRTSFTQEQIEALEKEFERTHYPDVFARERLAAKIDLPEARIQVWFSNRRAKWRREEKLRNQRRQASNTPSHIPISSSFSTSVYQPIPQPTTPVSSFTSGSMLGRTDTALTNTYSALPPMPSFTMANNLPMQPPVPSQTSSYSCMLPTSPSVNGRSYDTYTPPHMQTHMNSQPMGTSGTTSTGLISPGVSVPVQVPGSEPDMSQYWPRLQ
Chain of Estrogen receptor (Homo sapiens) (P03372 whole entry, looked up, the tested form may be a part): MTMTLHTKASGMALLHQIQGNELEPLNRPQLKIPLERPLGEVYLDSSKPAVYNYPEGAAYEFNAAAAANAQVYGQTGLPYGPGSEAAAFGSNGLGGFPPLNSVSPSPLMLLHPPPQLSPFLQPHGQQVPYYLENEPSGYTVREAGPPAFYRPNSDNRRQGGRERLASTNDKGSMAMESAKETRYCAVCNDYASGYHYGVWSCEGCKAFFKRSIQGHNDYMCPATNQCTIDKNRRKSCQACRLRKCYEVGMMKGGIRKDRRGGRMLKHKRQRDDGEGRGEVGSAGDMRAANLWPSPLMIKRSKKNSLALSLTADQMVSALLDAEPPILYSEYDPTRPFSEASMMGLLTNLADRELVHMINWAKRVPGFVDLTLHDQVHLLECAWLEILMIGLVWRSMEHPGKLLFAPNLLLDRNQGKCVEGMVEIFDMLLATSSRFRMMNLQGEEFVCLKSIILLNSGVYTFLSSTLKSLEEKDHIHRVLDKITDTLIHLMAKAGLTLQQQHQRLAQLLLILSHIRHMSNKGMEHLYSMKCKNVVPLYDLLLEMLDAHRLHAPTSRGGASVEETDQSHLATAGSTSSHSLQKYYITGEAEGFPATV
Chain of Transcription factor Sp1 (Homo sapiens) (P08047 whole entry, looked up): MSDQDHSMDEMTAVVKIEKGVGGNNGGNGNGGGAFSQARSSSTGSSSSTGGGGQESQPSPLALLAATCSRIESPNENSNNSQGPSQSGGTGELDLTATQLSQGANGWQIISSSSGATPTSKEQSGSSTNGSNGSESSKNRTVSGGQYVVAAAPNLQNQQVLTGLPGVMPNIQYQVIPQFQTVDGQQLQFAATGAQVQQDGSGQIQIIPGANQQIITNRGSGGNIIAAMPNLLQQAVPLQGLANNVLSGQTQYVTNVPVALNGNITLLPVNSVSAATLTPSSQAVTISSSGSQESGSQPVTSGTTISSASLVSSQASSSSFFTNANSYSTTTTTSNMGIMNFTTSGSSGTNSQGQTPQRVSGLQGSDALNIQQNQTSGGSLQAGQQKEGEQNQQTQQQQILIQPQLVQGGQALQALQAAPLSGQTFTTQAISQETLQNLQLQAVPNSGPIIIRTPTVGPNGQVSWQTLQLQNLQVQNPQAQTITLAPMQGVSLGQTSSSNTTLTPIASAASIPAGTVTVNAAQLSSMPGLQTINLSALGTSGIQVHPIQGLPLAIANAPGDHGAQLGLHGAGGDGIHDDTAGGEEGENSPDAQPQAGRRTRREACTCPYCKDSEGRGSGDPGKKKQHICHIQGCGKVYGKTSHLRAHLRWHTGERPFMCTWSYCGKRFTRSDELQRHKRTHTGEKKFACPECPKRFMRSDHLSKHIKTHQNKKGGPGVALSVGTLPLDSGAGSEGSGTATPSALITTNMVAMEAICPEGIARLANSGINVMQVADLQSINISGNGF
Chain of Steroid hormone receptor ERR1 (Homo sapiens) (P11474 whole entry, looked up, the tested form may be a part): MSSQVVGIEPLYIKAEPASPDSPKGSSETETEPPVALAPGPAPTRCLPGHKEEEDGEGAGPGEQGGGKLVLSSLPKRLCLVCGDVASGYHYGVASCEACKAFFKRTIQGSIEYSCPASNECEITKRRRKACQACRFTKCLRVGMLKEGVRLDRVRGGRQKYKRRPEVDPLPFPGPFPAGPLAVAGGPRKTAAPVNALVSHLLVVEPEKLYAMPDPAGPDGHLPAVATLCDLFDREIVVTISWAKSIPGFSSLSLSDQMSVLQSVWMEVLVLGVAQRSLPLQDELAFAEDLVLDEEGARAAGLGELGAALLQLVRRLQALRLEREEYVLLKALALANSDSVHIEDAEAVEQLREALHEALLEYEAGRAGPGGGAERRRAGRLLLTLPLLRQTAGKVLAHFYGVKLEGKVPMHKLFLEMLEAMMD

O=S(=O)(O)c1cc(S(=O)(=O)O)c2c(N=Nc3ccccc3)c(O)ccc2c1
not listed: [16] | [17] | [18] | [19]
inactive: all other assays above

O=C(O)c1cc2ccccc2cc1O
active: [3] 54.4 µM
not listed: [11] | [15] | [19]
inactive: all other assays above

CCCCCCCCCCOC(=O)c1ccccc1C(=O)OCCCCCCCC
active: [3] 3.87 µM
not listed: [11] | [17] | [18]
inactive: all other assays above

c1coc(CNc2ncnc3nc[nH]c23)c1
active: [3] 44 µM
not listed: [9] | [13] | [14] | [15] | [18] | [19]
inactive: all other assays above

CN(C)C
not listed: [16] | [18]
inactive: all other assays above

COc1ccc(C(C)=O)cc1
not listed: [5] | [9] | [15] | [18]
inactive: all other assays above

O=C(O)c1ccccc1O
not listed: [8] | [14] | [17]
inactive: all other assays above

C=C1CC[C@H]2O[C@]2(C)CC[C@@H]2[C@@H]1CC2(C)C
not listed: [5] | [9] | [15] | [18]
inactive: all other assays above
